Results filed as inconclusive are left out. Activity calls are given as the source filed them. Calls follow the shape of the dose curve; as a rule, active = well fitted curve in the direction sought with a large enough effect; inconclusive = small, poorly fitted or top-dose-only effect, or another doubt; inactive = no such curve, though single readings can be large; an effect the other way counts as inactive or inconclusive.
What was measured:
[1] = molecular target: Metallo-beta-lactamase type 2 (Klebsiella pneumoniae) (UniProt C7C422); experiment: qHTS to identify inhibitors of the New Delhi Metallo-beta-lactamase (NDM): assay validation screen against the NCATS LOPAC Collection (AID 1794843); also: series mostly up to about 38 µM
Outline: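 Absorbance at 485 nm from nitrocefin turnover (50 uM solution added), read at plateau, gives the read-out. Compounds in DMSO were incubated first with 2 nM final NDM-1 in pH 7.0 HEPES buffer containing 1 uM ZnSO4 and 0.01% Tween20.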

[2] = molecular target: Glutathione peroxidase 1 (Homo sapiens) (UniProt P07203); experiment: Primary qHTS Assay for Inhibitors of Recombinant Selenoprotein Glutathione Peroxidase 1 (GPX1) (AID 1845191); also: nearly all actives have a fitted effect of over 65% in size
Outline: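 NADPH consumption tracked by fluorescence at 340/450 nm between t=0 and t=15 min, room temperature. Final mix: 10 nM GPX1, 100 nM glutathione reductase, 1 mM GSH, 0.5 mM NADPH, 0.5 mM cumene hydroperoxide, 0.01% BSA; 30 min compound–enzyme preincubation.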

[3] = molecular target: Phospholipid hydroperoxide glutathione peroxidase GPX4 (Homo sapiens) (UniProt P36969); experiment: Primary qHTS Assay for Inhibitors of Recombinant Selenoprotein Glutathione Peroxidase 4 (GPX4) (AID 1845192); also: nearly all actives have a fitted effect of over 65% in size
Outline: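 NADPH consumption followed by fluorescence at 340/450 nm, t=0 and after 15 min at room temperature. Reaction started with cumene hydroperoxide (0.5 mM final) after 30 min compound–GPX4 preincubation; final 200 nM GPX4, 100 nM GR, 1 mM GSH, 0.5 mM NADPH.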

Measured: Potency

Sequence of Glutathione peroxidase 1 (Homo sapiens) (P07203 whole entry, looked up): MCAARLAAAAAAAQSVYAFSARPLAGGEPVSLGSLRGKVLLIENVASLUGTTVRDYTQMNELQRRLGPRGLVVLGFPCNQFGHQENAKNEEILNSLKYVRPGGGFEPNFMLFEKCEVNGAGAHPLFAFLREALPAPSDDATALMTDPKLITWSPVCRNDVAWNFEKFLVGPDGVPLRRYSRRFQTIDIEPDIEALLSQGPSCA
Sequence of Metallo-beta-lactamase type 2 (Klebsiella pneumoniae) (C7C422 whole entry, looked up): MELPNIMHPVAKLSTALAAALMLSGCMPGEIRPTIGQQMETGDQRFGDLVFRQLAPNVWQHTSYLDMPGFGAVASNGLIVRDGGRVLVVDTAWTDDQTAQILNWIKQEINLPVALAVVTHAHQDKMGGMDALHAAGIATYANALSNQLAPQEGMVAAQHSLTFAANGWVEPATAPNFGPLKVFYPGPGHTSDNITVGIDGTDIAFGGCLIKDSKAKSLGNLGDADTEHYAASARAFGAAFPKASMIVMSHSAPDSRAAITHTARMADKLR
Sequence of Phospholipid hydroperoxide glutathione peroxidase GPX4 (Homo sapiens) (P36969 whole entry, looked up): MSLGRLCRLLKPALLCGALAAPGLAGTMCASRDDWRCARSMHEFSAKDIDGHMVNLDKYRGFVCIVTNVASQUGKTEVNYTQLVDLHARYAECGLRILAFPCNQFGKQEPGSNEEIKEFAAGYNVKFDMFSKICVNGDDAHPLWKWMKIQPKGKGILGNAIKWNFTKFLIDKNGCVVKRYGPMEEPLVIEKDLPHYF

COC(=O)c1c(C)[nH]c(C)c1C(=O)c1ccccc1Cc1ccccc1
inactive: [1] | [2] | [3]

CCCCCCCCCCCCCCCCCCN(CCCCCCCCCCCCCCCCCC)CCCN(CCO)CCO
inactive: [1] | [2] | [3]

Nc1nc(OCC2CCCCC2)c2[nH]cnc2n1
inactive: [1] | [2] | [3]

O=C(c1ccc(Cl)cc1)N1CCN(c2ccc([N+](=O)[O-])c3ncccc23)CC1
inactive: [1] | [2] | [3]

OCC1O[C@H](O)C(Cl)C(O)C1O (stereo not given in full)
inactive: [1] | [2] | [3]

CCCCCCCC/C=C\CCCCCCCC(=O)NCCO
inactive: [1] | [2] | [3]

CCN1/C(=C/C(C)=O)Sc2ccc(OC)cc21
inactive: [1] | [2] | [3]

COc1ccc2c(c1)CCC1C2CC[C@@]2(C)C1CC[C@@H]2NCCCCCCN1C(=O)CCC1=O (stereo not given in full)
inactive: [1] | [2] | [3]

COc1ccccc1CN[C@@H]1CCCN[C@@H]1c1ccccc1
inactive: [1] | [2] | [3]

CO[C@H]1O[C@@H]2O[C@]3(C)CC[C@@H]4[C@@H](C)CC[C@H]([C@H]1C)[C@]24OO3
inactive: [1] | [2] | [3]

CC12C(=O)OC(=O)C1(C)C1CCC2O1 (stereo not given)
inactive: [1] | [2] | [3]

O=C(O)CC1CCCc2ccccc2C1O (stereo not given)
inactive: [1] | [2] | [3]

COc1cc(C(O)CO)ccc1OS(=O)(=O)O (stereo not given)
inactive: [1] | [2] | [3]

CCOC(=O)C1=C(C)NC(C)=C(C(=O)OCC)C1c1c(F)c(F)c(F)c(F)c1F
inactive: [1] | [2] | [3]

CC(C)(C=O)Cc1cc(C(C)(C)C)c(O)c(C(C)(C)C)c1
inactive: [1] | [2] | [3]

CCCCC#Cc1nc(NC)c2ncn([C@@H]3O[C@H](CO)[C@@H](O)[C@H]3O)c2n1
inactive: [1] | [2] | [3]

Nc1ncnc2c1ncn2[C@@H]1O[C@H](COP(=O)(O)OP(=O)(O)OP(=O)(O)OP(=O)(O)OC[C@@H]2O[C@H](n3cnc4c(N)ncnc43)[C@@H](O)[C@H]2O)[C@@H](O)[C@H]1O
inactive: [1] | [2] | [3]

S=C(S)OC1CC2CC1C1CCCC21 (stereo not given)
inactive: [1] | [2] | [3]

CCC1C(=O)OCC1Cc1cncn1C (stereo not given)
inactive: [1] | [2] | [3]

Cc1cc(NC(=O)Nc2ccc3c(ccn3C)c2)sn1
inactive: [1] | [2] | [3]

C[C@@H](CN1CCC(Cc2ccccc2)CC1)[C@@H](O)c1ccc(O)cc1
inactive: [1] | [2] | [3]

NCCCS(=O)(=O)O
inactive: [1] | [2] | [3]

CC(=O)SCC[N+](C)(C)C
inactive: [1] | [2] | [3]

O=P(O)(O)C(Cl)(Cl)P(=O)(O)O
inactive: [1] | [2] | [3]

COC1=C(OC)C(=O)c2ccccc2C1=O
inactive: [1] | [2] | [3]

CC(C)(C)c1ccc(S(=O)(=O)/C=C/C#N)cc1
inactive: [1] | [2] | [3]

NC(CCCP(=O)(O)O)C(=O)O (stereo not given)
inactive: [1] | [2] | [3]

COc1ccc(/C=C2\COc3ccc(C)cc3C2=O)cc1O
inactive: [1] | [2] | [3]

CC1(C)CCC=[N+]1[O-]
inactive: [1] | [2] | [3]

O=C(CCCCCN1CCN(c2ccccc2-c2ccccc2)CC1)NC1CCCc2ccccc21 (stereo not given)
inactive: [1] | [2] | [3]

CC(C)Cc1ccc([C@H](C)C(=O)O)cc1
inactive: [1] | [2] | [3]

OC[C@H]1O[C@@H](n2cnc3c(NC4CCCCC4)ncnc32)[C@H](O)[C@@H]1O
inactive: [1] | [2] | [3]

COc1ccc(/C=C/c2nc(NCCCN(C)C)c3ccccc3n2)cc1
inactive: [1] | [2] | [3]

CNc1ncnc2c1ncn2[C@@H]1O[C@H](CO)[C@@H](O)[C@H]1O
inactive: [1] | [2] | [3]

NCCSSCCN
inactive: [1] | [2] | [3]

O=c1cc(-c2ccccc2)oc2c(O)c(O)ccc12
inactive: [1] | [2] | [3]

O=C(CCc1ccncc1)NNC(=O)N1Cc2ccccc2Oc2ccc(Cl)cc21
inactive: [1] | [2] | [3]

O=C(Nc1ccccc1)c1cc([N+](=O)[O-])ccc1Cl
inactive: [1] | [2] | [3]

COc1cc(OC)cc(-c2cc3cnc(N)nc3nc2NC(=O)NC(C)(C)C)c1
inactive: [1] | [2] | [3]

O=C(O)c1cc([N+](=O)[O-])ccc1NCCCc1ccccc1
inactive: [1] | [2] | [3]
